Measured values from ChEMBL document CHEMBL1157539, “Thousands of chemical starting points for antimalarial lead identification” (Nature, 2010).
“And” between values parts separate entries of the source, which are not always exact repeats. Identical values can stand only once.

Test system: Plasmodium falciparum
Assay: GSK_TCMDC: Inhibition of Plasmodium falciparum 3D7 in whole red blood cells, using parasite LDH activity as an index of growth. Test compounds present at 2uM
Format: functional

First: CCc1ccc(CC(C)NCC(O)c2ccccc2)cc1.O (stereo not given)
Second: COc1cc(CC(C)NCC(O)c2cccc(C(F)(F)F)c2)ccc1OCc1ccccc1 (stereo not given)
The Inhibition of the first is lower: 89% for the first, 93% for the second.

O=[N+]([O-])c1ccc(Oc2c(Cl)cc(S(=O)(=O)N3CCC(CN4CCC(c5c[nH]c6ccccc56)CC4)CC3)cc2Cl)c(Cl)c1 and O=C(/C=C/c1ccc(Cl)c(Cl)c1)NCC1CCC(N2CCC(c3c[nH]c4ccccc34)CC2)CC1 (stereo not given) are the same in Inhibition: 100% for the first, 100% for the second.

Going from O=C1Nc2cccc3c2C1(CCCCN1CC=C(c2c[nH]c4ncccc24)CC1)CCC3 (stereo not given) to O=C(c1ccccc1)C1CC1CN1CC=C(c2c[nH]c3ccccc23)CC1 (stereo not given), the Inhibition rises from 92% to 95%.

Going from O=C(NC1CCC(N2CCC3(CC2)C(=O)NCN3c2ccccc2)CC1)c1cc2ccccc2[nH]1 (stereo not given) to O=C(/C=C/c1ccc2ccccc2c1)NC1CCC(CN2CCC(c3c[nH]c4ccccc34)CC2)CC1 (stereo not given), the Inhibition rises from 98% to 100%.

First: C#CCN1CCC2=C(C1)c1c(O)cc(C(C)C(C)CCc3ccc(F)cc3)cc1OC2(C)C (stereo not given)
Second: CCCCCc1cc(O)c2c(c1)OC(C)(C)CC2C1=CCN(Cc2ccccc2)CC1 (stereo not given)
The Inhibition of the first is higher: 100% for the first, 99% for the second.

Going from Cc1ccc(C)c(N2CCN(Cc3ccccc3O)CC2)c1 to CCC1(C)CC(CCNCc2ccccc2O)(c2ccc(C)cc2)CCO1 (stereo not given), the Inhibition falls from 100% to 97%.

Compared with CC(C)CNCc1cccc(-c2ccc(CN(C(=O)NC3CCCCC3)C3CCN(Cc4ccccc4)CC3)cc2)c1.O=C(O)C(F)(F)F, COCC(=O)N(Cc1cccc(-c2ccc(CNCCc3ccccc3)cc2)c1)C1CCN(Cc2ccccc2)CC1.O=C(O)C(F)(F)F is lower in Inhibition: 97% for the first, 93% for the second.

Compared with Cc1[nH]c2ccc([N+](=O)[O-])cc2c1C1=CCN(C)CC1, CN1CCC(O)(c2ccc(Br)cc2)C(C(O)c2ccc(Br)cc2)C1.CS(=O)(=O)O (stereo not given) is higher in Inhibition: 86% for the first, 98% for the second.

First: CN(CC(=O)N1CCN(S(=O)(=O)c2cccc(Cl)c2)CC1CN1CCCC1)c1ccc(Cl)c(Cl)c1 (stereo not given)
Second: O=C(/C=C/c1cc(C(F)(F)F)ccc1F)NC1CCC(CN2CCC(c3c[nH]c4ccccc34)CC2)CC1 (stereo not given)
The Inhibition of the first is lower: 89% for the first, 100% for the second.

Going from CC[C@H]1CN2CCc3cc(OC)c(OC)cc3[C@@H]2C[C@@H]1C[C@H]1NCCc2c1cc(OC)c(OC)c2Br to COc1cccc(O)c1CNCC(O)c1cccc(C(F)(F)F)c1 (stereo not given), the Inhibition falls from 99% to 98%.

Compared with CN1C(=O)[C@H](NC(=O)[C@@H](Cc2ccccc2)NC(=S)Nc2ccccc2)N=C(c2ccccc2)c2ccccc21, CC(=O)N(Cc1ccc(-c2ccc(CNCCc3ccccc3)cc2)cc1)C1CCN(Cc2ccccc2)CC1.O=C(O)C(F)(F)F is higher in Inhibition: 86% for the first, 95% for the second.

Cl.Cl.c1ccc2c(NCCCCCCNc3c4ccccc4nc4ccccc34)c3ccccc3nc2c1 and c1ccc(C(OCCC2CCN(Cc3cccc4cccnc34)CC2)c2ccccc2)cc1 are the same in Inhibition: 99% for the first, 99% for the second.

Compared with O=C(c1cc(C(=O)NCc2ccc(Cl)cc2)c(=O)n(Cc2ccc(Cl)cc2)c1)c1cc(Cl)ccc1O, CCOC(C(=O)OCC1CCCN1C(C)C)(c1ccccc1)c1ccccc1 (stereo not given) is higher in Inhibition: 80% for the first, 98% for the second.

Test system: Plasmodium falciparum
Assay: GSK_TCMDC: Inhibition of Plasmodium falciparum Dd2 in whole red blood cells, using parasite LDH activity as an index of growth. Test compounds present at 2uM
Format: functional

Going from COc1ccccc1CC(C)NCC(O)c1cccc(Cl)c1 (stereo not given) to Cc1ccc(CC(C)NCC(O)c2cccc(Br)c2)cc1 (stereo not given), the Inhibition falls from 98% to 97%.

Compared with COc1cccc(CCNC(C)Cc2ccc(OCCCCOc3ccccc3)cc2)c1 (stereo not given), C[C@H](Cc1ccc(OCCCCCCOc2ccccc2)cc1)NC[C@@H](O)c1cc(Br)no1.Cl is lower in Inhibition: 90% for the first, 70% for the second.

Compared with COc1ccc(OC)c(C(O)C(C)NCc2cc(Cl)ccc2O)c1.Cl (stereo not given), COc1cccc(O)c1CNCC(O)c1cccc(C(F)(F)F)c1 (stereo not given) is lower in Inhibition: 99% for the first, 96% for the second.

Compared with COCCNCc1cccc(-c2cccc(CN(C(=O)Nc3ccccc3)C3CCN(Cc4ccccc4)CC3)c2)c1.O=C(O)C(F)(F)F, CC(C)CNCc1cccc(-c2ccccc2CN(C(=O)Nc2ccccc2)C2CCN(Cc3ccccc3)CC2)c1.O=C(O)C(F)(F)F is higher in Inhibition: 65% for the first, 68% for the second.

Compared with Cc1nc(-c2ccc(-c3ccc(C(=O)Nc4ccc5c(c4)C4(CCNCC4)CO5)cc3)c(C)c2)no1.Cl, O=C(c1cc(C(=O)NCc2ccc(Cl)cc2)c(=O)n(Cc2ccc(Cl)cc2)c1)c1cc(Cl)ccc1O is lower in Inhibition: 15% for the first, 4% for the second.

First: CN1CC[C@H](N(Cc2ccccc2F)c2ccc(C#N)c(Cl)c2)C1
Second: Cc1ccc(C)c(N2CCN(Cc3ccccc3O)CC2)c1
The Inhibition of the first is lower: 68% for the first, 90% for the second.

Going from CC[C@H]1CN2CC[C@H]1C[C@H]2[C@@H](O)c1cc(OCCCN(C)C)nc2ccc(OC)cc12 to CC[C@H]1CN2CCc3cc(OC)c(OC)cc3[C@@H]2C[C@@H]1C[C@H]1NCCc2c1cc(OC)c(OC)c2Br, the Inhibition rises from 8% to 97%.

Compared with O=C(/C=C/c1cc(F)c(F)cc1F)N1CCC(CN2CCC(c3c[nH]c4ccccc34)CC2)CC1, O=C(/C=C/c1cc(C(F)(F)F)ccc1F)NC1CCC(CN2CCC(c3c[nH]c4ccccc34)CC2)CC1 (stereo not given) is higher in Inhibition: 3% for the first, 66% for the second.

First: CCc1ccc(CC(C)NCC(O)c2ccccc2)cc1.O (stereo not given)
Second: COc1cc(CC(C)NCC(O)c2cccc(C(F)(F)F)c2)ccc1OCc1ccccc1 (stereo not given)
The Inhibition of the first is higher: 77% for the first, 71% for the second.

Compared with O=[N+]([O-])c1ccc(Oc2c(Cl)cc(S(=O)(=O)N3CCC(CN4CCC(c5c[nH]c6ccccc56)CC4)CC3)cc2Cl)c(Cl)c1, O=C(/C=C/c1ccc(Cl)c(Cl)c1)NCC1CCC(N2CCC(c3c[nH]c4ccccc34)CC2)CC1 (stereo not given) is higher in Inhibition: 83% for the first, 95% for the second.

First: O=C1Nc2cccc3c2C1(CCCCN1CC=C(c2c[nH]c4ncccc24)CC1)CCC3 (stereo not given)
Second: O=C(c1ccccc1)C1CC1CN1CC=C(c2c[nH]c3ccccc23)CC1 (stereo not given)
The Inhibition of the first is higher: 80% for the first, 73% for the second.

Compared with O=C(NC1CCC(N2CCC3(CC2)C(=O)NCN3c2ccccc2)CC1)c1cc2ccccc2[nH]1 (stereo not given), O=C(/C=C/c1ccc2ccccc2c1)NC1CCC(CN2CCC(c3c[nH]c4ccccc34)CC2)CC1 (stereo not given) is higher in Inhibition: 40% for the first, 88% for the second.

First: C#CCN1CCC2=C(C1)c1c(O)cc(C(C)C(C)CCc3ccc(F)cc3)cc1OC2(C)C (stereo not given)
Second: CCCCCc1cc(O)c2c(c1)OC(C)(C)CC2C1=CCN(Cc2ccccc2)CC1 (stereo not given)
The Inhibition of the first is higher: 99% for the first, 79% for the second.

First: CC(C)CNCc1cccc(-c2ccc(CN(C(=O)NC3CCCCC3)C3CCN(Cc4ccccc4)CC3)cc2)c1.O=C(O)C(F)(F)F
Second: COCC(=O)N(Cc1cccc(-c2ccc(CNCCc3ccccc3)cc2)c1)C1CCN(Cc2ccccc2)CC1.O=C(O)C(F)(F)F
The Inhibition of the first is higher: 51% for the first, 45% for the second.

Compared with Cc1[nH]c2ccc([N+](=O)[O-])cc2c1C1=CCN(C)CC1, CN1CCC(O)(c2ccc(Br)cc2)C(C(O)c2ccc(Br)cc2)C1.CS(=O)(=O)O (stereo not given) is higher in Inhibition: 68% for the first, 99% for the second.

Going from CN(CC(=O)N1CCN(S(=O)(=O)c2cccc(Cl)c2)CC1CN1CCCC1)c1ccc(Cl)c(Cl)c1 (stereo not given) to c1ccc(C(OCCC2CCN(Cc3cccc4cccnc34)CC2)c2ccccc2)cc1, the Inhibition rises from 32% to 99%.

Compared with CN1C(=O)[C@H](NC(=O)[C@@H](Cc2ccccc2)NC(=S)Nc2ccccc2)N=C(c2ccccc2)c2ccccc21, CC(=O)N(Cc1ccc(-c2ccc(CNCCc3ccccc3)cc2)cc1)C1CCN(Cc2ccccc2)CC1.O=C(O)C(F)(F)F is lower in Inhibition: 23% for the first, 15% for the second.

First: CCC1(C)CC(CCNCc2ccccc2O)(c2ccc(C)cc2)CCO1 (stereo not given)
Second: CCOC(C(=O)OCC1CCCN1C(C)C)(c1ccccc1)c1ccccc1 (stereo not given)
The Inhibition of the first is higher: 66% for the first, 2% for the second.

In the case of Cl.Cl.c1ccc2c(NCCCCCCNc3c4ccccc4nc4ccccc34)c3ccccc3nc2c1, the Inhibition is reported as 80%.

With COc1cccc(/C=C/C(=O)NC2CCC(CN3CCC(c4c[nH]c5ccccc45)CC3)CC2)c1 (stereo not given) the Inhibition was 26% and 38%.
In the case of CC(=O)Nc1ccc2[nH]cc(C3CCN(CC4CCC(NC(=O)/C=C/c5ccc(Cl)c(Cl)c5)CC4)CC3)c2c1 (stereo not given), the Inhibition is reported as 99% and 59%.
